Screen size: about 290,000 compounds; about 11,000 (3.8%) were called active. The full list was thinned out, with actives kept by preference. A number with no mark means an inactive call.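 How the source made its calls: active means mean replicate inhibition above about 79%, with every replicate also reaching it (limit read from the data); inconclusive means only one of the two criteria met; inactive means mean below limit and not every replicate reaching it.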
biological target: FAD-linked sulfhydryl oxidase ALR (Homo sapiens) (UniProt P55789); test: inhibitors of human ALR sulfhydryl oxidase, primary screen, biochemical, H2O2 detection, HRP-luminol luminescence, single point (AID 485317); details: purified ALR, DTT oxidation, active compounds read high, concentration not given here
Sequence (P55789 whole entry, looked up): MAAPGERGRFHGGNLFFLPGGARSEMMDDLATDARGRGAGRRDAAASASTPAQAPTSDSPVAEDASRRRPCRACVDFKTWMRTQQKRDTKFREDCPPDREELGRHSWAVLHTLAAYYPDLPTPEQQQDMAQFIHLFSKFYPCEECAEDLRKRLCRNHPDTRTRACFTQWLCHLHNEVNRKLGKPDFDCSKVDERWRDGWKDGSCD

SMILES	inhibition
CCN1C(=O)[C@H]2[C@@H](c3ccc(-c4ccc(F)cc4)cc3)N[C@@](Cc3ccccc3)(C(=O)OC)[C@H]2C1=O	-2.13%
COc1cc(OC)cc(C(=O)NC(C(=O)N2CCC2)C(C)C)c1 (stereo not given)	3.67%
CC(C)C[C@H](NC(=O)N1CCn2c1nc1ccccc12)C(=O)NC1CC1	-10.7%
Cc1ccc(C(=O)NNC(=O)CSc2nnc3ccccn23)cc1	-4.37%
Cn1c(Cn2nnc3ccccc32)nnc1SCC(=O)c1ccccc1F	25.7%
Cc1cc(NC(=O)COc2ccc(Cl)cc2Cl)n(CCC#N)n1	-11.3%
O=C1NC(c2cccc(Cl)c2)Nc2ccccc21 (stereo not given)	0.575%
Cc1ccc(NC(=O)CS(=O)CC(=O)N(c2ccccc2)C(C)C(=O)NC2CCCC2)cc1 (stereo not given)	-4.87%
COc1ccc(OCC(=O)NNC(=O)C2CCC2)cc1	-2.8%
CC(=O)NC(CC(=O)Nc1ccc(S(=O)(=O)N2CCOCC2)cc1)c1ccccc1 (stereo not given)	-5.33%
O=C(CN1C2=NCCN2c2ccccc21)c1cccs1	17.3%
O=C1OC(/C=C/c2ccccc2)=NC/1=C/c1ccco1	9.93%
CCn1c(-c2ccoc2C)n[nH]c1=S	6.36%
COc1ccc(C(=O)C(C)OC(=O)c2cccc(S(=O)(=O)Nc3c(C)n(C)n(-c4ccccc4)c3=O)c2)cc1 (stereo not given)	-0.831%
CC1CCN(c2c(NCc3ccc(C(=O)NCc4ccccc4)cc3)c(=O)c2=O)CC1	6.63%
Cc1ccc(Nc2nc(-c3ccc(O)cc3O)cs2)nc1	98.8% (active)
CCOC(=O)c1c(NC(=O)CSc2nnc(C)c(=O)[nH]2)sc2c1CCC2	90% (active)
Cc1nc(NNC(=O)c2ccccc2)cc(-c2ccccc2)n1	90.8% (active)
COc1cc([N+](=O)[O-])ccc1NC(=O)COC(=O)CCOc1ccc(C)cc1	24.6%
COc1ccc(NC(=O)CCC(=O)N2CCN(S(=O)(=O)c3ccc(C)cc3)CC2)c(OC)c1	-6.29%
O=C(Nc1cccc([N+](=O)[O-])c1)Nn1cnnc1	-12.6%
CC(C)c1ccc(NC2CCCN(C(=O)c3ccncc3)C2)cc1 (stereo not given)	53.9%
CCCc1nnc(NC(=O)CN2C(=O)c3ccccc3S2(=O)=O)s1	1.19%
O=C(COC(=O)CN1C(=O)C2CCCCC2C1=O)Nc1ccc(F)c(F)c1F (stereo not given)	-5.29%
C=CC[C@@H](CC(=O)N[C@H](CO)Cc1ccccc1)C(=O)N[C@@H](COC(=O)[C@@H](CC=C)Cc1ccc(F)cc1)Cc1c[nH]c2ccccc12	10.3%
Nn1c(SCC(=O)Nc2nccs2)nncc1=O	98.8% (active)
COc1ccc(Oc2cn[nH]c2-c2ccc(OC)cc2O)cc1	97.1% (active)
CCOC(=O)[C@@H]1[C@H]2COc3ccc(Br)cc3[C@H]2N2C(=O)N(c3ccc(C)cc3)C(=O)[C@@]12C	-4.73%

SMILES	inhibition
CC1CN(C(=O)c2ccc([N+](=O)[O-])s2)CC(C)O1 (stereo not given)	-91.3%
O=C(CN1CCN(c2ccc(Cl)cc2)CC1)N1CCCC1	97.8% (active)
N#Cc1nc(-c2cccc3ccccc23)oc1N	0.469%
Cc1ccc(CS(=O)Cc2ccc(C(=O)N3CCOCC3)o2)cc1 (stereo not given)	-2.5%
CCCCN(C1CCS(=O)(=O)C1)S(=O)(=O)c1ccc(C(C)C)cc1 (stereo not given)	-1.06%
O=[N+]([O-])c1ccccc1/C=C/CN1CCC(O)CC1	-20.9%
O=C(CSc1nc2ccccc2c(=O)[nH]1)Nc1nc(-c2ccc(Br)cc2)cs1	-3.23%
CCOc1ccc(NC(=O)CN(C)C(=O)CCSc2ccc(F)cc2)cc1OCC	-3.71%
CC(=O)Nc1ccc(S(=O)(=O)Nc2ccc(N3CCOCC3)c(F)c2)cc1	3.94%
CC(=O)NCCNC(=O)c1cc(-c2cccc3ccccc23)nc2ccccc12	-1.4%
O=C(O)c1cc(S(=O)(=O)Nc2ccc3cn[nH]c3c2)ccc1Br	42.7%
CC(C)C(NC(=O)c1c(F)cccc1F)C(=O)NNC(=O)c1ccccc1 (stereo not given)	-7.7%
COc1ccc(-c2n[nH]c(C)c2-c2ccccc2OC)c(O)c1	94.9% (active)
CC(NS(=O)(=O)c1ccccc1)c1n[nH]c(=S)n1-c1ccccc1 (stereo not given)	86.4% (active)
C[C@H]1CN([C@@H](C)CO)C(=O)Cc2cc(NS(C)(=O)=O)ccc2O[C@@H]1CN(C)CC1CC1	0.795%
O=C(OCC(=O)N1CCc2ccccc21)c1ccc([N+](=O)[O-])cc1	-3.86%
Cc1nn(CC#N)c(=O)n1N(C)c1ncc(C(F)(F)F)cc1Cl	0.914%
COc1ccc(S(=O)(=O)NCc2cccnc2)cc1NC(=O)c1ccc(C)cc1	-2.4%
O=C(NCCCN1CCOCC1)c1ccccc1NS(=O)(=O)c1ccc(F)cc1	-11.8%
COc1cc2cc(C(=O)N/N=C/c3cccc(OC)c3OC)[nH]c2cc1OC	15.9%
Cc1csc(NC(=O)CSc2nc(=O)cc(N)n2-c2ccc(F)cc2)n1	91.6% (active)
CC1(C)O[C@@H]2[C@H](O1)[C@@H](COS(=O)(=O)O)O[C@H]2n1cnc2c(=O)[nH]cnc21	-3.87%
COc1ccc(NS(=O)(=O)c2cc(NC(=O)COc3ccccc3F)ccc2OC)cc1	-2.82%
COC(=O)[C@@]12CCCN1[C@H](c1ccc(-c3ccc(F)cc3)c(OC)c1)[C@H]1C(=O)N(C)C(=O)[C@H]12	-0.553%
COc1cc(SC#N)ccc1N=Cc1c(C)[nH]n(-c2ccc(C)cc2)c1=O	99.6% (active)
O=C(CCl)NNc1cccc(Cl)n1	98.1% (active)
O=c1[nH]c(SCc2ccccc2)nnc1-c1ccccc1	-6.49%

From PubChem BioAssay AID485317 (Broad Institute, 2010)
